Rows were chosen to be rich in hits. Some 10% of all compounds tested hit in one or more screens of this group.
Lamin A splicing: changes lamin A minigene splicing in HeLa cells | HeLa LMNA splicing GFP/RFP minigene ratio, 48 h | Potency, µM (series often up to 46.1 µM), actives largely listed as inhibitors | hit rate 0.01% among 200,000 | AID 1487; active means well fitted inhibition curve with a large enough effect in the signal ratio, with a control signal flat, not every such curve was filed as active; inconclusive means small, poorly fitted or top-dose-only effect, or effect the other way, or a change in a side signal; the % refers to the signal ratio
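Read-out is the ratio of GFP to DsRed2 object intensity, acquired by 488 nm laser-scanning cytometry on HeLa lamin A-EGFP minigene reporter cells. Compound incubation 48 hrs at 37 °C in Opti-MEM with 2% FBS; DMSO 0.5% final.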
HPGD block: inhibitors of human 15-hydroxyprostaglandin dehydrogenase (HPGD). purified HPGD, NADH fluorescence kinetic, PGE2 substrate. AID 894. Potency, µM, actives largely listed as inhibitors. hit rate 4.3% among 150,000
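NADH formation kinetics: reaction with 30 uM PGE2 and 1 mM NAD+ (final), 20 nM enzyme, Tris-HCl pH 8 with Tween 20, after 15 min compound preincubation at room temperature. Fluorescence change, last versus first of five reads.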
PNC inhibitor: blocks assembly of the perinucleolar compartment. activity change (PNC), negative = inhibition, % at 10 µM. hit rate 3.1% among 140,000. AID 2417. PC3M PTB-GFP, PNC prevalence imaging, 16 h; active compounds read low;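 active means readout at or below -70, meaning at least 70% loss of cells showing the perinucleolar compartment, a nuclear body marking cancer cells; inconclusive means readout between -30 and a set limit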
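Read-out is percentage of cells bearing a perinucleolar compartment, from automated 20x imaging of fixed, Hoechst-stained PC3M PTB-GFP cells. Cells were seeded 4 h, then exposed 16 h to compound (23 nl of library stock) in duplicate plates.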
ALOX12 inhib: 12-hLO (ALOX12) enzyme inhibition | AID 1452 | hit rate 0.12% among 150,000 | purified 12-hLO, xylenol orange hydroperoxide absorbance | Potency, µM (series often up to 57.1 µM), usual class: inhibitors; active means well fitted inhibition curve with a large enough effect; inconclusive means small, poorly fitted or top-dose-only effect; further: nearly all actives have a fitted effect of over 55% in size
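Purified human 12hLO (150 nM final) was preincubated with compounds for 15 min at room temperature in 25 mM Hepes pH 7.0, 0.01% Triton X-100, then reacted with 40 uM arachidonic acid for 30 min. Hydroperoxide was detected with ferrous iron/xylenol orange.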
ALDH1A1 block: ALDH1A1 (human) enzyme inhibition | Potency, µM (doses to about 75.3 µM), usual class: inhibitors | Purified ALDH1A1, NADH fluorescence, propionaldehyde substrate | hit rate 7.3% among 220,000
Target sequence (P00352 whole entry, looked up): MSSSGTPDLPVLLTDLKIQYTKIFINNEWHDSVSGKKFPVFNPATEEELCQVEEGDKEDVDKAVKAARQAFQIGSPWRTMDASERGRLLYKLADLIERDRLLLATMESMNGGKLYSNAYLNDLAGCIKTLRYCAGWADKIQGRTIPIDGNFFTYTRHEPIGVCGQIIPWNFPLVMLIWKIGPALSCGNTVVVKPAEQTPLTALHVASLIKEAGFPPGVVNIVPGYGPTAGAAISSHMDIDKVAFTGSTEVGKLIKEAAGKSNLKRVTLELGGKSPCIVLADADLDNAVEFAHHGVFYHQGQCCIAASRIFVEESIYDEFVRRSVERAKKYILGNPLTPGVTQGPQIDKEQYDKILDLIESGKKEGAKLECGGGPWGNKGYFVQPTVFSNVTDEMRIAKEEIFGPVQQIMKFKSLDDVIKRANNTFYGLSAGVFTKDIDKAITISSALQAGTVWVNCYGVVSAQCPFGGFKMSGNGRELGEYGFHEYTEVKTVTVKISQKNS
A number is an active result; n = inactive; u = inconclusive; x = no result shown; [ ] = dose if it differs, or a comment. Unless noted, the call rests on the fitted dose curve; in most records, active means well fitted inhibition curve with a large enough effect (not every such curve was filed as active); inconclusive means small, poorly fitted or top-dose-only effect, or another doubt; inactive means no such curve, though single readings can be large or run the other way.

SMILES	Lamin A splicing	HPGD block	PNC inhibitor	ALOX12 inhib	ALDH1A1 block
Cc1cccc2c1c1ccc3c(c1n2C)C(=O)C=CC3=O	u	x	x	x	0.32µM
Cc1csc(NC(=O)CSc2nc3sc(C)c(C)c3c(=O)[nH]2)n1	n	13µM	u	n	18µM
CCOC(=O)c1sc(N2N=C(C)/C(=C\c3ccc(OCC(=O)OC)cc3)C2=O)nc1C	u	28µM	n	n	14µM
O=C(CNc1ccc(Br)cc1)c1ccccc1	n	n	n	n	20µM
Cc1ccccc1OCC1CO1 (centres undefined)	x	n	x	n	u
Nc1nc(SCC(=O)Nc2ccc(Cl)c(S(=O)(=O)N3CCOCC3)c2)n[nH]1	x	x	x	x	n
Cc1cc2nc(Sc3c([N+](=O)[O-])nc(C)n3Cc3ccccc3)[nH]c2cc1C	u	n	u	n	1.1µM
CCCNC(=O)c1ccc(C2SCC(=O)N2CCc2ccccc2)cc1 (centres undefined)	u	13µM	n	n	n
Cc1cccc(OCC(=O)NC(=S)Nc2ccc(S(=O)(=O)NC3CCCCC3)cc2)c1	n	u	n	n	15.8µM
O=C1NN=C(CSc2n[nH]c(=S)s2)CS1	x	x	x	x	3.55µM
CC(=O)c1c(C)oc2ccc(O)c(CN3CCOCC3)c12	n	n	n	n	n
O=C1NCCCC1C(=O)N/N=C/c1cccc([N+](=O)[O-])c1 (centres undefined)	x	x	x	x	n
O=C(NC1CCCCC1NC(=O)c1cccs1)c1cccs1 (centres undefined)	n	n	n	n	n
COc1cc(NC(=O)C2CCCO2)c(OC)cc1NC(=O)c1ccccc1 (centres undefined)	n	n	n	n	n
O=C(CCS(=O)(=O)c1ccc(Br)cc1)Nc1cc(F)ccc1F	n	n	n	n	22µM
O=C(COC(=O)CCC(=O)c1cccs1)NC(=O)c1ccc(OC(F)F)cc1	n	x	x	x	n
CC(C)C(=O)Nc1nnc(SCC(=O)NCc2ccc3c(c2)OCO3)s1	x	x	x	x	n
CCOc1cc(/C=C(\C#N)c2[nH]nc(N)c2C#N)ccc1O	n	25.1µM	n	n	u
CCCCn1c(SCC(=O)c2ccccc2)nc2ccsc2c1=O	u	n	n	n	7.1µM
Cc1cccc(CNC(=O)c2cnc3sc(N4CCCCCC4)nn3c2=O)c1	n	x	x	x	x
COc1ccccc1CNC(=O)C(=O)NCC1CCCO1 (centres undefined)	n	n	n	n	n
O=C(O)[C@@H]1[C@@H](C(=O)O)[C@@]23CCCC2=C2CC[C@@]3(C(=O)O)[C@@]3(C(=O)O)C[C@@]213	x	n	x	x	n[13.5 µM]
CSc1nsc(/C=C/Nc2ccc(F)cc2)c1C#N	n	x	x	x	u
O=[N+]([O-])c1ccc(CSc2ncnc3c2ncn3C2OC(CO)C(O)C2O)cc1 (centres undefined)	x	x	x	x	n
COc1ccccc1Nc1ccc(S(=O)(=O)N2CCCCC2)cc1[N+](=O)[O-]	u	n	n	n	n
SMILES	Lamin A splicing	HPGD block	PNC inhibitor	ALOX12 inhib	ALDH1A1 block
CCOC(=O)c1ccc(N2C(=O)CC(N3CCC(C(N)=O)(N4CCCCC4)CC3)C2=O)cc1 (centres undefined)	n	n	u	n	8.9µM
O=c1c2c(n3cnnc3n1-c1ccccc1)-c1ccccc1CC21CCCCC1	n	n	n	n	20µM
CCN(CC)c1ccc(N=Cc2ccccc2[N+](=O)[O-])cc1	u	n	-99	n	2µM
OC(CNCC(c1ccco1)N1CCCCC1)c1ccccc1 (centres undefined)	n	n	-127	n	18µM
CCCCOc1ccc(S(=O)(=O)n2nc(C)c(S(=O)(=O)N3CCC(C)CC3)c2C)cc1	n	x	x	x	x
COc1ccc(-c2csc(NC(=O)CSc3nnc(Nc4ccccc4C)s3)n2)cc1	u	x	x	x	25µM
CC1C/C(=N\NC(=S)NCc2ccccc2)CC(C)(C)C1 (centres undefined)	n	n	u	u	25µM
Cc1cc(-c2n[nH]c(=S)n2/N=C/c2cccs2)n[nH]1	n	u	n	n	n
N#C/C(=C/c1ccc(N2CCCCC2)o1)C(=O)Nc1ccc2ccccc2c1	u	u	-91	n	u
CC(C)Cn1nnnc1S(=O)(=O)Cc1ccccc1	x	n	x	x	n
COc1ccccc1N1CCN(Cc2nc(-c3ccc(F)cc3)oc2C)CC1	x	x	x	x	0.4µM
CCOC(=O)c1c(NC(=O)CSc2nnc(-c3ccco3)o2)sc(C)c1C	n	n	n	n	8.9µM
Cc1ccc(C2NC(=S)NC3=C2C(=O)CC(C)(C)C3)cc1 (centres undefined)	n	n	u	n	0.79µM
Cn1cccc1C(=O)N1CCC2(CCCN(c3ccc(-c4ccccc4)cc3)C2)CC1	x	n	x	n	u
COC(=O)c1c(-c2cccs2)csc1NC(=O)c1ccc(Br)cc1	n	x	x	x	x
CCC(Cc1ccccc1)NC(=O)C1CCC(CNc2c(N3CCCC3)c(=O)c2=O)CC1 (centres undefined)	n	n	n	n	n
COc1ccc(-c2nc3c(c4c2C[C@H](c2ccccc2)OC4)CN(S(=O)(=O)c2ccc4c(c2)OCCN4C)CC3)c(C)c1	n[9.22 µM]	n	x	n[11.4 µM]	u
COc1ccc(N2C(=O)CC(Sc3ncccc3C(=O)O)C2=O)cc1 (centres undefined)	n	n	n	n	u
COc1cccc(Nc2cc(C)nc3nc(C)nn23)c1	n	n	n	n	n
O=C(Nc1nnc(COc2ccc(Cl)cc2)s1)c1ccco1	n	x	x	x	3.16µM
Cc1ccc2nc3sc(C(=O)N4CCCc5ccccc54)c(N)c3cc2c1	u	n	n	n	n
COc1ccc(-c2nnc3n2-c2ccccc2SC3)cc1OC	n	35.5µM	u	n	15.8µM
Oc1ccc(/C(Cc2ccccn2)=N\Nc2ccccc2)c(O)c1	u	x	x	x	18µM
CCN(CC)CCNc1nc(-c2ccc(OC)cc2)c(-c2ccc(OC)cc2)s1	n	x	x	x	n
O=C(CSc1ncn[nH]1)c1ccc2c(c1)OCCO2	n	n	u	n	u
SMILES	Lamin A splicing	HPGD block	PNC inhibitor	ALOX12 inhib	ALDH1A1 block
Cc1ccc(C(=O)NCCCNc2ccccc2[N+](=O)[O-])cc1	x	x	x	x	2.2µM
Cc1ccccc1-c1cncnc1NC1CCNCC1	n	n	x	n	n
CCCS(=O)(=O)c1c(S(=O)(=O)CCC)c2c(C)cccn2c1C(=O)OC	n	u	n	n	u
O=C(NC1=NCCS1)C12CC3CC(C1)CC(C(=O)NC1=NCCS1)(C3)C2	n	n	n	n	n
CCN(CC)CCCCn1c(-c2ccccc2)nc2c(NCc3ccccc3)nc(C)nc21	x	u	x	n	u
CC(NC(=O)/C=C/c1ccc(Br)cc1)c1ccccc1 (centres undefined)	u	n	-84	n	n
O=C(Nc1ccc(Oc2ccc(C(F)(F)F)cn2)c(Cl)c1)C1CC1	u	x	x	x	n
